# D2 antag = D2 dopamine receptor (human) antagonism; HEK293 TREx D2 cells, calcium flux, dopamine EC80; inhibition, % at 10 µM; 340,000 compounds, 2% hits; in the data active means inhibition above about 30%; inactive means below that, where a call was filed
# Target sequence (P14416 whole entry, looked up): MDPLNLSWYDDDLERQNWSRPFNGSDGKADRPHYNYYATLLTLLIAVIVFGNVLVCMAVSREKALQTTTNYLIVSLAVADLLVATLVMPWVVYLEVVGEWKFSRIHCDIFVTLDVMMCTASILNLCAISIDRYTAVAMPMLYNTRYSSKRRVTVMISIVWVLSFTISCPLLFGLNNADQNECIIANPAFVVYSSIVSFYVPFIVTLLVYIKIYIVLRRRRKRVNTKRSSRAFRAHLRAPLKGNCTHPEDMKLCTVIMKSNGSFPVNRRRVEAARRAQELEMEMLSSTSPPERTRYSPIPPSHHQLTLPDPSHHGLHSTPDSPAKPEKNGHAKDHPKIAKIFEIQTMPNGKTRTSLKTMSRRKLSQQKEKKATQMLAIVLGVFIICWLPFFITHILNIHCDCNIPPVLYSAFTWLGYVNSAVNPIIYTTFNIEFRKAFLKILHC
#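 Measurement of antagonist activity uses fluorescent calcium dye in inducible HEK293 T-REx D2 cells: 10 s baseline, compound addition with 180 s read, EC80 dopamine addition with a further 180 s read.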
# D2 PAM-1 = positive allosteric modulators of human D2 dopamine receptor; P14416; HEK293 T-REx D2, calcium flux, EC20 dopamine potentiation; potentiation, % at 10 µM; 340,000 compounds, 0.34% hits; AID 485347;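 active means potentiation over 3 SD above the plate norm, cut at about 30% in these data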
#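 Cells plated with tetracycline inducer and held overnight at 30 C; calcium dye loaded 30–90 min at room temperature; baseline taken, compound added and read 180 s; EC20 dopamine then added and read 180 s.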
# D2 PAM-2 = potentiates the human D2 dopamine receptor allosterically; P14416; DiscoveRx D2 beta-arrestin cells, luminescence, 90 min; 100% = 57 uM dopamine signal; potentiation, % (test concentration not listed); 360,000 compounds, 0.23% hits; AID 624464; in the data active means potentiation above about 50%; inconclusive means mostly about 30% to 49%
#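 PathHunter D2 cells, attached overnight at 37 deg C, received compound in DMSO plus dopamine at EC20 (50 nM final) for 90 min at 37 deg C. Beta-arrestin recruitment was read as luminescence after 1 h with detection reagent at ambient temperature.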
# D2 ag-1 = agonists of human D2 dopamine receptor | 340,000 compounds, 0.53% hits | AID 485358 | HEK293 T-REx D2 cells, calcium flux agonist mode | activation, % at 2 µM;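 active means activation over 3 SD above normal in the single-dose calcium agonist read, cut at about 30% in these data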
#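 HEK293 Trex D2 cells, tetracycline-induced, o/n 30 C 5% CO2; no-wash Ca dye, RT 30–90 min; 10-cycle baseline, 23 nl cpd added, kinetic Ca read 180 s; agonist hits = positive Ca response.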
# D2 ag-2 = human D2 receptor agonism in beta-arrestin assay; DiscoveRx PathHunter D2 beta-arrestin, luminescence, 90 min; 100% = 57 uM dopamine signal; activation, % (test concentration not listed); 360,000 compounds, 0.084% hits; AID 624465; in the data active means activation above about 40%; inconclusive means between about 15% and that limit
#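 DiscoveRx PathHunter D2 beta-arrestin cells (2,100/well) attached overnight, then compound-stimulated 90 min at 37 C in HBSS/10 mM HEPES/0.1% Tween-20 buffer; beta-galactosidase complementation read by luminescence after 1 h at ambient temperature. Dopamine 57 uM final (EC100) as control.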
# Numbers stand for hits; i = inactive; ? = inconclusive; nt = not tested or not shown. Most compounds without a hit are left out; they make up all but 2.4% or so of the library.
SMILES,D2 antag,D2 PAM-1,D2 PAM-2,D2 ag-1,D2 ag-2
Cc1ccc(/C=N/NC(=O)Cn2nnc(N)n2)cc1,41,i,i,i,i
Cc1ccc(-c2[nH]c3c(c2-c2c(-n4cccc4)n(C)c(=O)[nH]c2=O)c(=O)[nH]c(=O)n3C)cc1,nt,i,nt,nt,nt
Cc1nc(-c2ccc(F)cc2)c(CC(=O)N2CCN(S(=O)(=O)c3cccc(Cl)c3)CC2)s1,34,i,i,i,i
CCN1CCN(c2nc(Nc3ccc(OC)cc3)nc(N)c2[N+](=O)[O-])CC1,41.5,i,i,i,i
O=C(C1CC1)N1CCN(c2nc3c(F)cc(F)cc3s2)CC1,nt,i,nt,i,nt
Cc1cc(=O)oc2cc(OC(C)C(=O)NC3CCCC3)ccc12 (stereo not given),i,i,i,i,i
CC(C)[C@@H](C(=O)OCC(=O)Nc1ccc2c(c1)OCO2)N1C(=O)c2ccccc2C1=O,46.3,i,i,i,i
COc1cccc(OC(=O)N2CCOCC2)c1,i,i,i,i,i
Cc1ccc(C(=O)Nc2cc(Cl)ccc2N2CCCCC2)s1,32.2,i,i,i,i
CCCCCn1c(=N)c(S(=O)(=O)c2ccccc2)cc2c(=O)n3ccccc3nc21,nt,i,nt,i,nt
COc1ccccc1-c1ccc(SCC(=O)NCCc2ccccc2)nn1,48.4,i,i,i,i
CN1CCCCC1(C)C(=O)NCc1cc(Cl)ccc1F (stereo not given),nt,nt,i,nt,i
COc1ccc(Cl)cc1NC(=O)CSc1nnc(COc2ccccc2)n1N,54,i,i,i,i
Cc1oc2c(CN3CCCC3)c(O)ccc2c(=O)c1-c1ccccc1,i,i,i,i,i
Cc1ccc(/C=N/NC(=O)CSc2nnc(-c3ccccc3)n2-c2ccc(Cl)cc2)o1,i,i,54.1,i,i
O=C(Nc1ccc(Cl)c(C(F)(F)F)c1)c1nc2ccccc2nc1N1CCCCC1,nt,i,nt,i,nt
Cn1c(-c2ccc(Br)cc2)cnc1NCc1cccnc1,43,i,i,i,i
CC(=O)Nc1ccc(S(=O)(=O)N2CCN(Cc3ccccc3[N+](=O)[O-])CC2)cc1,i,38,i,i,i
Cc1cccc(NS(=O)(=O)c2ccc(NC(=O)N3CCCC3)cc2)c1,nt,i,nt,i,nt
NS(=O)(=O)c1cccc(NC(=O)COC(=O)C2(c3cccc(F)c3)CCCC2)c1,51,i,i,i,i
CC(C)(C)OC(=O)NCCCCCc1nnc(SCc2ccccc2)o1,35.8,i,i,i,i
CC(C)OCC(O)CN1CCC(Cc2ccccc2)CC1 (stereo not given),i,i,i,i,i
COc1ccccc1/C=C/C(=O)Nc1ccc2c(c1)OCCO2,34,i,i,i,i
O=C(Nc1ccc(NS(=O)(=O)c2ccc([N+](=O)[O-])cc2)cc1)c1ccco1,i,i,i,i,i
CCOc1ccc(S(=O)(=O)N2CCCC(C(=O)N3CCN(CC)CC3)C2)cc1Cl (stereo not given),i,nt,i,i,i
SMILES,D2 antag,D2 PAM-1,D2 PAM-2,D2 ag-1,D2 ag-2
COC(=O)c1ccc(CSc2nc3c([nH]c4ccccc43)c(=O)n2-c2cc(C)cc(C)c2)o1,nt,i,nt,nt,nt
CCOc1ncccc1C(=O)Nc1nnc(C2CC2)s1,i,37,i,i,i
COc1ccc(CNC(=O)Cn2ncc3c([nH]c4ccccc43)c2=O)cc1,nt,i,nt,i,nt
COc1cccc(N2C(=O)N(CC(=O)NCc3cccc(OC)c3OC)c3ccccc3S2(=O)=O)c1,nt,i,nt,i,nt
CCc1ccc(N(C(C)=O)C2C=CS(=O)(=O)C2)cc1 (stereo not given),37.2,i,i,i,i
COc1ccc(Cl)cc1C(=O)NCCN(C)C,33.5,i,i,i,i
Cc1cc2c(cc1S(=O)(=O)Nc1cccc(F)c1)n(C)c(=O)c(=O)n2C,i,i,i,i,i
Cc1cc(Cl)ccc1OCC(O)CN1C(C)CCCC1C (stereo not given),31.2,i,nt,i,nt
COc1ccc(Cl)cc1NC(=O)CSc1nnc(COc2ccccc2)n1C,43,i,i,i,i
Fc1ccc([C@@H]2CCNC[C@H]2COc2ccc3c(c2)OCO3)cc1,40.7,i,i,i,i
Cc1cc(C)cc(N(C)S(=O)(=O)c2nnc(NC(=O)COc3ccc(C)c(C)c3)s2)c1,nt,i,nt,i,nt
Cc1ccc(S(=O)(=O)Nc2cccc3cccnc23)cc1,i,i,i,i,i
COC(=O)NC(=S)Nc1ccc(Oc2ccc(Cl)cc2)c(Cl)c1,i,i,i,i,i
CN1C(=O)/C(=C\c2ccc(N(C)C)cc2)OC1=S,47.5,i,i,86.3,i
Cn1c(SCC(=O)Nc2ccc3c(c2)OCCO3)nnc1-c1ccccn1,i,i,i,i,i
COc1ccc(CNC(=O)C2=C(C)C(=O)OC23CCCCC3)cc1,nt,i,nt,i,nt
COc1ccc(OCc2cc(/C=N\NC(=O)c3ccccc3)ccc2OC)cc1,i,i,i,i,i
Cc1cccc(N2CCN(C(=O)COc3ccc4c(C)cc(=O)oc4c3C)CC2)c1C,i,39.2,i,i,i
COc1cccc(Nc2nc(CC(C)=O)ns2)c1,32.8,i,i,i,i
CCc1cccc(NC(=O)c2cc3c(=O)n(Cc4ccc(OC)cc4)ccc3nc2C)c1,nt,i,nt,i,nt
Cc1ccc(N2C(=O)c3ccccc3NC2C(C)Cc2ccc3c(c2)OCO3)cc1 (stereo not given),33.7,i,i,i,i
Cc1ccc(S(=O)(=O)NC(=O)c2ccc(Br)o2)c(C)c1,31,i,i,i,i
O=C(O)CCc1ccc(-c2ccccc2)n1-c1cccc(Br)c1,nt,i,nt,i,nt
COc1cc(OC)c(NC(=O)c2csc3c2CCC(C)C3)cc1Cl (stereo not given),nt,i,nt,i,nt
COc1ccc(/C=C2\OC(=S)N(C)C2=O)cc1,i,i,i,i,i
SMILES,D2 antag,D2 PAM-1,D2 PAM-2,D2 ag-1,D2 ag-2
COc1ccc(CN(C)C(=O)CNC(=O)c2cccs2)c(OC)c1,i,i,i,i,i
COc1ccccc1C(=O)Nc1ccc(C(=O)Nc2ccccc2C(=O)O)cc1,i,i,i,i,i
CCCCN(C(=O)C1CC(=O)N(c2ccc(CC)cc2)C1)c1c(N)n(CCC)c(=O)[nH]c1=O (stereo not given),i,i,i,i,i
COc1ccc(NC(=O)CC2SC(=O)NC2=O)cc1 (stereo not given),i,36,i,i,i
O=C(Nc1cc(-c2ccccc2)cs1)c1ccco1,31.3,i,i,i,i
COc1ccc(Cc2nnc(SCC(=O)N(C)c3ccccc3)o2)cc1,66.0,i,i,i,i

# Compound activity from PubChem BioAssay.
